JMJD2A Tudor inh: qHTS Assay for Inhibitors of JMJD2A-Tudor Domain. Lysine-specific demethylase 4A (Homo sapiens), O75164. AlphaScreen JMJD2A-Tudor / H3K4me3 peptide binding. Potency, µM (highest dose often 114 µM), actives largely listed as inhibitors. 390,000 tested, 4.4% active; note: nearly all actives have a fitted effect of over 50% in size
HP1b binding inh: HTS for Inhibitors of HP1-beta Chromodomain Interactions with Methylated Histone Tails; AlphaScreen HP1-beta / biotin-H3K9me3 peptide binding; Potency, µM (top dose mostly 114 µM), most hits filed as inhibitors; 390,000 tested, 0.56% active; AID 540317, 2011; note: nearly all actives have a fitted effect of over 70% in size
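Compound inhibition of the preformed complex between 50 nM HP1-beta and 50 nM biotinylated H3K9me3 peptide was read by AlphaScreen. Buffer was PBS pH 7.4 with 0.01% Tween-20. Incubations ran 30 min at room temperature, with 10 ug/mL donor/acceptor beads.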
G9a block: qHTS Assay for Inhibitors of Histone Lysine Methyltransferase G9a | Histone-lysine N-methyltransferase EHMT2 (Homo sapiens), Q96KQ7 | G9a H3K9 monomethylation, AlphaScreen, 2 h | Potency, µM (titrated, usually from 102 µM), most hits filed as inhibitors | 350,000 tested, 8.8% active | AID 504332, 2011; note: nearly all actives have a fitted effect of over 75% in size
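Quantitative HTS format: methyltransferase activity on a biotin-tagged H3K9 peptide is measured by AlphaScreen, using a rabbit anti-monomethyl-H3K9 antibody with streptavidin donor and anti-IgG acceptor beads. Final levels are 20 nM enzyme, 500 nM peptide, 20 uM SAM; 2 h RT.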
BAZ2B block: qHTS Assay for Inhibitors of BAZ2B. Bromodomain adjacent to zinc finger domain protein 2B (Homo sapiens), Q9UIF8. AlphaScreen BAZ2B-H3K14Ac peptide displacement. Potency, µM (top dose mostly 114 µM), most hits filed as inhibitors. 360,000 tested, 4.4% active; note: nearly all actives have a fitted effect of over 60% in size
Target sequence (Q9UIF8 whole entry, looked up, the tested form may be a part): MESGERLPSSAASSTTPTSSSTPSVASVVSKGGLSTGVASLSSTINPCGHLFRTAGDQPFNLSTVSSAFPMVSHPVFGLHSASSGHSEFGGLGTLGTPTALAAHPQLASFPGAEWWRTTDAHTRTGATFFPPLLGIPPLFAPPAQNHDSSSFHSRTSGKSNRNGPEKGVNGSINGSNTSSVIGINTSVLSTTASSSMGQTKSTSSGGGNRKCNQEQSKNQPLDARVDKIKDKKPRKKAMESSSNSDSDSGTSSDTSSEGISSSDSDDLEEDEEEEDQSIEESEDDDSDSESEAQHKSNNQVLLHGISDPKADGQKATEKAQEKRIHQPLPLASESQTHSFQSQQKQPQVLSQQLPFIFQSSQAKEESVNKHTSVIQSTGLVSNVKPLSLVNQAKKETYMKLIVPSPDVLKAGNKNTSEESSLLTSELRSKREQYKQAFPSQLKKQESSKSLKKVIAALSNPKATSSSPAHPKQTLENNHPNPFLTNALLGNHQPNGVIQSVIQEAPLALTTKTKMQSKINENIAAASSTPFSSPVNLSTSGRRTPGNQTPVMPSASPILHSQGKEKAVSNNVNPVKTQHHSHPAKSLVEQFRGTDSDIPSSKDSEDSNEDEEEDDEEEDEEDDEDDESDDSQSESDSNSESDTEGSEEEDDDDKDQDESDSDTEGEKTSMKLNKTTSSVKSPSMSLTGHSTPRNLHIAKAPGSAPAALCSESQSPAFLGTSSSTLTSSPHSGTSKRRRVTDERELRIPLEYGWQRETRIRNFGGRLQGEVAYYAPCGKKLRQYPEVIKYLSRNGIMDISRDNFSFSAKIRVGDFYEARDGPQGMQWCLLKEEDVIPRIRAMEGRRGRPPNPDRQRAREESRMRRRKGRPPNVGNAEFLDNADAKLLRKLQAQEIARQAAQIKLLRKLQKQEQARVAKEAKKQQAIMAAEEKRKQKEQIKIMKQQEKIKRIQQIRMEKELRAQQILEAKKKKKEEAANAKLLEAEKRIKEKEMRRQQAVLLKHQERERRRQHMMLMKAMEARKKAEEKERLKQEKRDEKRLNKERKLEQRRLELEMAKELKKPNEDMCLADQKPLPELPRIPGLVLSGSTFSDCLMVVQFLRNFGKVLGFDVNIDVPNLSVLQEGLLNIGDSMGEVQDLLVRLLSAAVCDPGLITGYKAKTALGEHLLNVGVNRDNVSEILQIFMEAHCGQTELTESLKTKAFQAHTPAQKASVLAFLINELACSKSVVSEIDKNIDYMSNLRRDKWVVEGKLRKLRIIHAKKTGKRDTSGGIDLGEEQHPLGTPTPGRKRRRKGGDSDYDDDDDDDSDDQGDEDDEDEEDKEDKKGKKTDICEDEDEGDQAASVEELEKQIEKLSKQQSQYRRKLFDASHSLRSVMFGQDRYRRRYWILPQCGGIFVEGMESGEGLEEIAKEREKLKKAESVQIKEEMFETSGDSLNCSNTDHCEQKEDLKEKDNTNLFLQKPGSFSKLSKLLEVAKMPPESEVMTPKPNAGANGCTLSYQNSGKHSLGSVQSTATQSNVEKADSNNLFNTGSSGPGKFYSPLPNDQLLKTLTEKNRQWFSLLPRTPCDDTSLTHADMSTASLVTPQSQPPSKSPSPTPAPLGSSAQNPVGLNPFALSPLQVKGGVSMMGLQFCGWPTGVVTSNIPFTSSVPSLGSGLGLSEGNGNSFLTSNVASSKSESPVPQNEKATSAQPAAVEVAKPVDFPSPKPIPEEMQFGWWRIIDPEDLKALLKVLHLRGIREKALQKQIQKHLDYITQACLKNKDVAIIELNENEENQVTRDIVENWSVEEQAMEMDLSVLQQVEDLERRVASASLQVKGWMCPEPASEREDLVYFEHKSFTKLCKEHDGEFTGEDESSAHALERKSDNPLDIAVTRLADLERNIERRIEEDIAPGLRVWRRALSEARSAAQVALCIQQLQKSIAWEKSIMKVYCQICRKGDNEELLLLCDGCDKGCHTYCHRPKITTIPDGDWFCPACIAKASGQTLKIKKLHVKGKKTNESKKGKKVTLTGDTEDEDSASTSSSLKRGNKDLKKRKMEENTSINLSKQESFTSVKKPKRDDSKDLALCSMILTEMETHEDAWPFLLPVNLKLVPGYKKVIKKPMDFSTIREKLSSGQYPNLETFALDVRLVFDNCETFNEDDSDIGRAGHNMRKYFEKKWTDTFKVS
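BAZ2B (50 nM) with biotin-H3(5-23)K14Ac peptide (50 nM) in PBS pH 7.4, 0.01% Tween-20, preformed 30 min, then compound 30 min at room temperature; top concentration 110uM. AlphaScreen streptavidin donor/nickel chelate acceptor beads (10 ug/mL final), 20 min dark, signal read.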
GLS inhibitor: qHTS for Inhibitors of Glutaminase (GLS); Potency, µM (top dose mostly 45.5 µM), hits mostly inhibitors; AID 624170, 2012; 410,000 tested, 0.21% active; GLS enzymatic activity, qHTS titration; Glutaminase kidney isoform, mitochondrial (Homo sapiens), O94925
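hKGA; 45 mM KH2PO4 pH 8.2 + 0.02% Tween-20; cpd via pin tool; 1 mM Gln soln; GluOx/HRP/Amplex Red; RT 30 min; fluor. t0 & final.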
Of the large screens only hits and unclear results are named; the others gave an inactive call; ! = not confirmed by another sample. This is a sample that favours compounds with a hit; in the whole collection about 10% have one here. Calls come from the whole dose curve; as a rule, active = well fitted curve in the direction sought with a large enough effect; inconclusive = small, poorly fitted or top-dose-only effect, or another doubt; inactive = no such curve, though single readings can be large; an effect the other way counts as inactive or inconclusive.

Cc1nc(C)c(C(=O)NNS(=O)(=O)c2ccc3ccccc3c2)s1	JMJD2A Tudor inh 25µM, G9a block inconclusive
Cc1ccc2cc(C)c3nnc(SCC(=O)c4cccs4)n3c2c1C	JMJD2A Tudor inh inconclusive, G9a block 35µM
C#CCOCCOCCOCCNc1nc(N2CCN(C(=O)[C@H](Cc3ccc(O)cc3)n3cc([C@@H](N)C(C)CC)nn3)CC2)nc(N2CCN(C(=O)[C@H](Cc3cc4ccccc4[nH]3)n3cc([C@@H](N)C(C)CC)nn3)CC2)n1 (some centres undefined)	JMJD2A Tudor inh 45µM, BAZ2B block 28µM
O=C(O)c1cc(-c2ccco2)nc2ccccc12	JMJD2A Tudor inh 25µM, HP1b binding inh 45µM, G9a block 28µM, BAZ2B block inconclusive, GLS inhibitor inconclusive
CCOc1ccc(NC(=O)N2CCC(n3c(C)nc4cccnc43)CC2)cc1	none
CCOc1ccc(-c2nc(C#N)c(N3CCCCCC3)o2)cc1	JMJD2A Tudor inh 35.5µM, HP1b binding inh inconclusive, G9a block 7.94µM, BAZ2B block 11.2µM
CCOc1ccc(-c2nnc(SCC(=O)NCCc3ccc(OC)c(OC)c3)nc2-c2ccc(OCC)cc2)cc1	JMJD2A Tudor inh inconclusive
CCCN1Cc2cccc(C(=O)NC(CC(=O)OCC)c3ccc(OCC)c(OC)c3)c2C1=O (centres undefined)	none
Cc1cc(N(C)C)ccc1N=Nc1ccc2ncccc2c1	JMJD2A Tudor inh 6.3µM, HP1b binding inh 8.9µM, BAZ2B block 3.2µM
CCCC(=O)Nc1nnc(S(=O)(=O)N2CCCCCC2)s1	JMJD2A Tudor inh 20µM!, HP1b binding inh inconclusive, G9a block 12.6µM, BAZ2B block 14.1µM!
CCc1ccc(N2CC(C(=O)Nc3ccc(S(=O)(=O)NCC4CCCO4)cc3)CC2=O)cc1 (centres undefined)	none
COc1ccc(C(=O)Nc2nc3ccccc3s2)c(OC)c1	JMJD2A Tudor inh 20µM, GLS inhibitor inconclusive
CCOc1ccc(C2C3=C(CC(C)(C)CC3=O)N(CC(=O)O)C3=C2C(=O)CC(C)(C)C3)cc1OCC	G9a block 50µM
Cc1ccc(OCCN(C)C(=O)CC2C(=O)NCCN2CC(C)(C)C)cc1 (centres undefined)	G9a block 50µM
COc1ccc(N2CC(C)Cn3c2nc2c3c(=O)n(CCc3ccccc3)c(=O)n2C)cc1 (centres undefined)	G9a block 3.16µM
O=C(CNC(=O)c1ccc(Cl)cc1)NCCCn1ccnc1	BAZ2B block 79.4µM
CC(C)CNC(=O)c1coc(=O)c(Br)c1	none (no result: GLS inhibitor)
COC(=O)[C@H]1C[C@@]2(O)CN(S(=O)(=O)c3ccc(C)cc3)C[C@@]2(OC(=O)NC2CCCC2)C[C@H]1C(=O)OC	none (no result: JMJD2A Tudor inh, HP1b binding inh, G9a block, BAZ2B block)
Cc1ccc(CN(C)C(=O)c2cc(COc3cccc(C(F)(F)F)c3)on2)o1	G9a block 32µM
CCO[C@H]1OC(C(=O)O)=C[C@@H](c2ccc(C(F)(F)F)cc2)[C@@H]1CCCO	none
O=C1CC(c2ccccc2)CN1Cc1ccccc1 (centres undefined)	none
CCn1c(C(O)c2ccc3c(c2)OCO3)nc2ccccc21 (centres undefined)	none
COc1ccc(Br)cc1CN(C)C(=O)C1=CC=CN2CCS(=O)(=O)N=C12	none (no result: G9a block, BAZ2B block)
Cc1cc(C(=O)N/N=C/c2ccc(O)c(O)c2O)c(C)n1-c1ccccc1	JMJD2A Tudor inh 56µM, HP1b binding inh inconclusive, G9a block 10µM, BAZ2B block 56µM, GLS inhibitor 16µM
Cc1ccc2c(=O)cc(CSc3nnc(-c4ccccc4)n3C)[nH]c2c1C	none
COc1ccc(C(=O)/C=C/c2ccc(O)cc2)c(O)c1CC=C(C)C	JMJD2A Tudor inh 45µM, HP1b binding inh inconclusive, G9a block inconclusive, BAZ2B block inconclusive
COc1ccccc1/C=C1\N=C(C(C)(C)C)OC1=O	JMJD2A Tudor inh 50µM, HP1b binding inh inconclusive
O=C(C=C=Nc1ccccc1)C(=O)N=C=Cc1ccccc1	GLS inhibitor inconclusive (no result: G9a block)
Cc1ccc(NC(=O)CN2CCOCC2)cc1S(=O)(=O)N1CCCCC1	none (no result: G9a block, BAZ2B block)
CCC(C)(C)NC(=O)C(c1cccn1C)N(C(=O)Cn1nnc2ccccc21)c1ccc(OC)cc1 (centres undefined)	none

Screening data as filed in PubChem.
